Experiment [1] can be described thus: Primary qHTS for inhibitors of nuclear receptor binding SET domain protein 2 (NSD2) in an isogenic RCH-ACV NSD2 p.E1099K mutant (9B) (AID 1645876).
A short description of experiment [2]: Primary qHTS for inhibitors of nuclear receptor binding SET domain protein 2 (NSD2) in an RCH-ACV wild type WT cells (2C) (AID 1645877). (Quantitative high-throughput screening tests each substance at several concentrations.)

Molecules are shown by their SMILES. Inconclusive results are not listed. Entries that show only a call come without a potency. Activity calls are given as the source filed them. The call rests on the fitted dose curve; in most records, active means well fitted curve in the direction sought with a large enough effect; inconclusive means small, poorly fitted or top-dose-only effect, or another doubt; inactive means no such curve, though single readings can be large; an effect the other way counts as inactive or inconclusive.
Further: nearly all actives have a fitted effect of over 70% in size.

For `O=C(O)c1cc(O[C@@H]2O[C@H](CO[C@@H]3OC[C@@H](O)[C@H](O)[C@H]3O)[C@@H](O)[C@H](O)[C@H]2O)c2ccccc2c1O`, the Potency result in experiment [1] and in experiment [2] was “inactive” each time.

As for `COc1cc(C(C)=O)ccc1O[C@@H]1O[C@H](CO[C@@H]2O[C@@H](C)[C@H](O)[C@@H](O)[C@H]2O)[C@@H](O)[C@H](O)[C@H]1O`, the Potency entry in experiment [1] and in experiment [2] was “inactive” in each case.

Take `C=CC1(C)CC2=CCC3C(C)(C(=O)O)CCCC3(C)C2CC1OC(C)=O` (stereo not given): the Potency result in experiment [1] and in experiment [2] was “inactive” each time.

Regarding `Cc1nnc(C(C)C)n1C1CC2CCC(C1)N2CCC(NC(=O)C1CCC(F)(F)CC1)c1ccccc1` (stereo not given), the Potency entry in experiment [1] and in experiment [2] was “inactive” in each case.

`C=C1CCC2C(C)(C)C(O)CCC2(C)C1CCC(C)CCOC(=O)CCC(=O)O` (stereo not given): the Potency entry in experiment [1] and in experiment [2] was “inactive” in each case.

For the origin of these results see PubChem BioAssay (NCATS).
